From PubChem
Mtb hypoxia inh: reduces hypoxia-regulated biosensor signal in M. tuberculosis | M. tuberculosis hypoxia-regulated fluorescent reporter, fluorescence | fluorescence inhibition, % (no concentration beside the values) | hit rate 0.1% among 300,000 | AID 1159583; in the data active means fluorescence inhibition mostly above about 23%, no sharp cut-off; inactive means mostly below about 17%
RN4220 kill: S. aureus RN4220 growth inhibition. OD600, 16 h. inhibition, % (test concentration not listed). hit rate 0.33% among 330,000. AID 1259311; in the data active means inhibition above about 85%;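 further: plate controls were untreated cells for no effect and reference antibiotic for full effect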
Mtb betalactam: beta-lactam sensitization of Mtb H37Rv; M. tuberculosis H37Rv growth with meropenem, percent inhibition; inhibition, % at 25 µM; hit rate 0.27% among 330,000; AID 434955; call rule not given here;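 further: growth measured after seven days incubation then overnight dye step; 0% = bacteria only wells and 100% = bacteria with antibiotic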
Sa ugtP lethal: kills S. aureus RN4220 lacking UgtP. S. aureus RN4220 ugtP deletion, OD600 growth, 16 h. growth inhibition, % (test concentration not listed). hit rate 0.54% among 330,000. AID 1259309; in the data active means growth inhibition above about 68%;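 further: plate controls were untreated wells for no effect and antibiotic for full effect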
PriA SSB inh: K. pneumoniae PriA-SSBct interaction inhibition; AlphaScreen SSBct-PriA binding, biotinylated peptide; hit rate 0.6% among 430,000; inhibition, % at 33 µM; in the data active means inhibition mostly above about 37%, no sharp cut-off; inactive means mostly below about 20%;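 further: plate controls were negative control peptide for no effect and reference peptide for full effect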
* hit, by the source's call; ? = inconclusive; . = not tested or not shown; + = active, no number; ! = repeats disagree. This is a sample that favours compounds with a hit; in the whole collection about 1% have one here.

SMILES | Mtb hypoxia inh | RN4220 kill | Mtb betalactam | Sa ugtP lethal | PriA SSB inh
COc1ccc(-n2cnc3cc(NS(=O)(=O)c4ccc(C)cc4)ccc32)cc1 | . | . | 31 | . | .
CC(C)CCn1c2ccccc2c2cc(CC(N)=O)ccc21 | -1 | -3 | 43 | 83* | 4
Cc1ccc2cc(C3C(C#N)=C(N)Oc4c3ccc3cccnc43)c(=O)[nH]c2c1 (stereo not given) | 2 | 6 | 2 | 10 | 79*
CCC(C)C1CN(C(CN2CCCC2CN2C(N)=NCC2Cc2ccccc2)C(C)C)C(=N)N1CCCC1CCCC1 (stereo not given) | . | 100* | . | 100* | .
CCOc1cc(CNCc2ccncc2)cc(Br)c1OCc1ccccc1F | 12 | 4 | 85 | 92* | -2
O=C(NN=Cc1c(O)ccc2ccccc12)c1cccc(C(F)(F)F)c1 | 8 | 54 | . | 100* | -27
O=S(=O)(Nc1cnc(N2CCN(c3ccccn3)CC2)nc1)c1ccccc1Cl | . | . | . | . | 2
CCCCCCCCCCCCCCSCc1ccc(O)c2ncccc12 | . | . | . | . | 57
CC1COc2c(N3CCN(C)CC3)c(F)cc3c(=O)c(C(=O)O)cn1c23 (stereo not given) | . | 100* | 100 | 99* | -4
Cc1ccc(-n2c(C)cc(C(=O)CSc3ncnc4sc5c(c34)CCC5)c2C)cc1C | . | . | . | . | 2
Cc1ccc(-c2cc(C(=O)N3CCC(NC(=O)c4cccc(N(C)C)c4)CC3)[nH]n2)c(C)c1 | . | . | . | . | 48*
O=C(c1ccc(NC(=S)Nc2ccc(Cl)c(Cl)c2)cc1)N1CCCC1 | 4 | 101* | 75 | 100* | -18
O=C(Cn1c(=O)oc2ccccc21)NCCn1ccnc1-c1ncccn1 | . | . | . | . | 99*
C(=Nc1ccccc1)c1ccc[nH]1 | 3 | 3 | . | -2 | -10
NC(=O)[C@@H]1CCCNc2c(I)cc([N+](=O)[O-])cc2C(=O)N[C@@H](Cc2ccccc2)C(=O)N[C@@H](Cc2cnc[nH]2)C(=O)N1 | . | . | -1 | . | 41*
COC(C)(C)C(O)COc1c2ccoc2cc2oc(=O)ccc12 (stereo not given) | -1 | 6 | . | 2 | .
O=C(CSc1n[nH]c(-c2ccccn2)n1)NC1CC2CCC1C2 (stereo not given) | . | . | . | . | 99*
Cc1ccnc2c1ccc1cccnc12 | . | -6 | . | 6 | 103*
COc1cc(NS(C)(=O)=O)ccc1Nc1c2ccccc2nc2ccccc12 | 0 | -8 | 2 | 100* | 22
CN(C)c1cccc(C(=O)NCC[C@H](O)C2CC2)c1 | . | . | . | . | -6
FC(F)(F)c1cccc(NC(=S)NNC(=S)Nc2cccc(C(F)(F)F)c2)c1 | . | . | 100 | . | .
CCOC(=O)C1=CN(Cc2cccc(F)c2)S(=O)(=O)NC1c1ccc2ccccc2c1 (stereo not given) | 0 | -2 | . | -4 | 5
COc1ccc(/C=C\C(=O)c2c(O)ccc3c(C)cc(=O)oc23)cc1 | . | -7 | 81 | 87* | -6
Nc1ccc2nc(-c3ccccc3)c(-c3ccccc3)nc2c1 | . | . | 5 | . | -3
COc1cc(NC(=O)c2ccc([N+](=O)[O-])o2)ccc1NC(=O)c1cccs1 | 0 | 100* | 67 | 100* | -1
SMILES | Mtb hypoxia inh | RN4220 kill | Mtb betalactam | Sa ugtP lethal | PriA SSB inh
CCS(=O)(=O)Nc1ccc2c(c1)N(CCOC)CCC2 | . | . | . | . | -14
Cc1cccc(OCCNc2cc(N3CCN(C)CC3)ccc2[N+](=O)[O-])c1 | 10 | -1 | ? | 2 | 6
Cc1ccc(-c2nc3ccccn3c2NCc2ccc3c(c2)OCO3)cc1 | 6 | 2 | 0 | -4 | 45*
O=[N+]([O-])c1ccc(Nc2c([N+](=O)[O-])ccc3c2=NC2(CCCCC2)N=3)cc1 | . | . | . | . | 90*
COc1ccc(-c2ccc(SCc3ccccc3F)nn2)cc1OC | . | . | . | . | 2
O=[N+]([O-])c1cc(C(F)(F)F)cc([N+](=O)[O-])c1NCCNC(=S)Nc1ccc(Cl)c(Cl)c1 | 5 | 99* | 92 | 100* | -1
Cc1ccccc1-c1nc(C#N)c(N2CCCC2)o1 | . | . | . | . | 61
COc1ccc(OC)c2sc(N(CCN(C)C)C(=O)c3ccc4ccccc4c3)nc12 | . | . | 7 | . | 54*
CCC(C(=O)NC1C(=O)N2C(C(=O)O)=C(CSc3nnc(C)s3)CSC12)c1ccccc1 (stereo not given) | . | 100* | . | 100* | -9
COc1ccc(N2CC(C(=O)N3CCN(c4ccccc4F)CC3)CC2=O)cc1 (stereo not given) | -1 | 2 | 1 | -1 | -1
COc1ccccc1NC(=O)NCCn1ccnc1-c1ncccn1 | . | . | . | . | 39*
COc1cc(OC)cc(C(=O)Nc2cccc(-c3cn4c(C)csc4n3)c2)c1 | . | . | . | . | 17
CCCCC(=O)NC(=S)Nc1cc([N+](=O)[O-])ccc1OC | 10 | 82 | 93 | + | -10
CCOc1ccc(-n2c(SCC(=O)Nc3ncn[nH]3)nc3ccccc3c2=O)cc1 | . | . | . | . | 3
CCOC(=O)[C@@H]1[C@H]2COc3ccccc3[C@H]2N2C(=O)N(c3ccc(F)cc3)C(=O)[C@]12C | . | . | 4 | . | -12
Cc1cc(NC(=O)c2ccc3ncsc3c2)n(C(C)C)n1 | . | . | . | . | -4
Cc1cc(C)cc(C(=O)Nc2ccc(-c3ccc4nnc(-c5ccccn5)n4n3)cc2)c1 | . | . | . | . | 67*
Cn1cc(-c2ccco2)nc1CCNC(=O)C1(c2ccc(Cl)cc2)CCCC1 | . | . | . | . | 20
COC(=O)c1ccc(N2CCc3ccccc32)c([N+](=O)[O-])c1 | 7 | 3 | 1 | 9 | 52*
COc1cc2[nH]c3c(=O)n(CC(=O)N4CCN(c5cc(Cl)ccc5C)CC4)cnc3c2cc1OC | . | . | . | . | -19
CN(C)S(=O)(=O)c1ccc(C(=O)Nc2nnc(Cc3cccs3)o2)cc1 | . | . | . | . | 74*
N#CC1=C(N)Oc2cc3ccccc3cc2C1c1cccnc1 (stereo not given) | 17 | 2 | 12 | 10 | 8
O=[N+]([O-])c1cccnc1Sc1ccccc1 | . | . | . | . | 82*
Oc1ccc(C=NNc2ccnc3cc(Cl)ccc23)cc1O | 15 | 5 | . | 3 | 47*
Cc1ccc(C(=O)OCC(=O)N2CCC(C)CC2)cc1S(=O)(=O)N1CCCCC1 | 4 | 3 | -12 | 1 | -15
SMILES | Mtb hypoxia inh | RN4220 kill | Mtb betalactam | Sa ugtP lethal | PriA SSB inh
COCCCN1C(=O)C(=O)C(=C(O)c2ccc(S(=O)(=O)N3CCOCC3)cc2)C1c1ccc(F)cc1 (stereo not given) | . | . | . | . | -11
O=C(NCc1cccs1)c1coc(NC(=O)c2cnccn2)n1 | . | . | . | . | -6
CS(=O)(=O)N1CCN(c2ccccc2NC(=O)c2ccc([N+](=O)[O-])o2)CC1 | 9 | 100* | 1 | 88 | -16
COCCn1nnn(-c2ccc(NC(=O)CSCc3ccccc3)cc2)c1=O | . | . | . | . | -4
O=C(Nc1nc(-c2ccccn2)cs1)c1cccc(C(=O)Nc2nc(-c3ccccn3)cs2)n1 | . | . | . | . | 2
CCCCCc1cc(=O)oc2c(C(CCN3CCCC(C)C3)c3ccc4c(c3)OCO4)c(OC)cc(OC)c12 (stereo not given) | . | . | 100 | . | 31
COc1ccc(-c2ccc(C#N)c(SCC(=O)NCCc3ccccc3)n2)cc1OC | 3 | 2 | 3 | 7 | -3
